In PubChem BioAssay (NCI):
The panel holds about 83,000 compounds, 20% with a hit somewhere; the sample as a whole holds those more often.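 For each line, cells grew in 96-well plates with the test compound present at a single concentration for 48 hours.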 The source made the active and inactive calls. The calls were made as follows: active = growth percent below 10; inactive = the rest.

These compounds were tested on MDA-MB-468 breast (assay: NCI-60 one-dose screen, 48 h (100 = growth as untreated, 0 = no growth, -100 = all killed)). Conditions: 10 µM unless noted.
`Oc1ccccc1/C=N/N1CCCCCC1` was tested, and the growth was 107% (inactive). For `Cc1cc2c(C(C)C)c(O)c(O)c(/C=N/O)c2c(O)c1-c1c(C)cc2c(C(C)C)c(O)c(O)c(/C=N/O)c2c1O`, the growth was 20.9% (inactive). For `O=C(Nc1ccc(F)cc1)ON=C1CCCCC1`, the growth was 105% [100 µM] (inactive). For `CCCN1CCN(c2ccc3nc(-c4ccc5nc(-c6ccc(OCC)c(OCC)c6)[nH]c5c4)[nH]c3c2)CC1`, the growth was -77.2% (active). With `CC[C@@H](C)/C=C(C)/C=C/C(=O)c1c(O)c(-c2ccc(O)cc2)cn(OC2CC(=O)CCC(C)OC(=O)CC2O)c1=O` (stereo not given in full) the growth was -29.9% (active). With `COc1ccc2c(c1)O/C(=C\c1ncc([N+](=O)[O-])n1C)C2=O` the growth was -7.9% (active). In the case of `NC(N)=Nc1ccc(Oc2cccc(Nc3ccc(Br)c(C(F)(F)F)c3)c2)cc1`, the growth was -10.6% (active). For `C/C(=C(/c1ccc(O)cc1)c1ccc(Cl)cc1)c1ccccc1`, the growth was -71.9% (active). `NC(N)=Nc1ccc(Oc2cccc(NC(N)=Nc3ccc(I)cc3F)c2)cn1` was tested, and the growth was -8.03% (active). `COc1ccc(/C=C2\COc3ccc(O)cc3C2=O)cc1OC` was tested, and the growth was 103% (inactive). With `CCOC(=O)C1=NN(c2ccccc2)C(=O)/C1=C\N1C(=O)/C(=C/c2cccc(O)c2)SC1=S` the growth was 106% (inactive). For `NC(N)=NN=C(c1ccccc1)c1ccccc1`, the growth was -31.3% (active). With `Cc1ccc(Cl)cc1NC(=O)N(C)CCO` the growth was 132% (inactive). `COC(=O)c1c(C(=O)OC)c2ccc3c4ncccc4ccc3n2c1C(=O)c1ccc(C)cc1` was tested, and the growth was 79.1% (inactive). In the case of `CCn1cc(-c2ccnc(NCCNS(=O)(=O)c3ccc(Br)cc3)c2)c(-c2cccc(OC)c2)n1`, the growth was 60.6% (inactive). In the case of `COc1ccccc1-n1cc(C#N)c(N)c1C(=O)c1ccc(Cl)cc1`, the growth was 51.6% (inactive). In the case of `O=C(N=Nc1c(O)[nH]c2ccccc12)Nc1ccc(Cl)cc1`, the growth was 81.7% (inactive). In the case of `O=C(c1cc2ccccc2o1)c1nn(-c2ccccc2)/c(=N/N=Cc2cn(-c3ccccc3)nc2-c2cc3ccccc3oc2=O)s1`, the growth was 105% (inactive). In the case of `CCCCCCCC(=O)SCC/C=C/[C@@H]1CC(=O)NCc2cccc(n2)CN(Cc2ccc(Cl)cc2)CC(=O)N[C@@H](C(C)C)C(=O)O1`, the growth was 44.6% (inactive). In the case of `O=C(CCN1CCCCC1)c1ccc(Cl)cc1`, the growth was 94.3% (inactive). For `O=C(NCc1cccnc1)c1ccc([N+](=O)[O-])o1`, the growth was 69.5% (inactive). `Cc1ccc(Nc2nnc(-c3ccc(Cl)cc3)o2)c(C)c1` was tested, and the growth was 75.4% (inactive). In the case of `CCOc1cc(N)ccc1C(=O)NCCCN(CC)CC`, the growth was 85% (inactive). `O=C(Nc1ccc(NC(=O)c2cc(=O)[nH]c3ccccc23)cc1)Nc1cccc(C(F)(F)F)c1` was tested, and the growth was 24.6% (inactive). With `O=CCCCC(O)C=O` (stereo not given) the growth was 98.9% (inactive). `CN1Cn2c(ccc2C(F)(F)F)C(=O)CS1(=O)=O` was tested, and the growth was 115% (inactive). For `O=C1[C@@H]2Cc3c([nH]c4ccccc34)[C@H](c3ccc(Cl)cc3)N2C(=O)CN1C1CCN(Cc2ccccc2)CC1`, the growth was 23.1% (inactive). With `COc1ccc(-c2cnnn2-c2cc(OC)c3c(c2)OCO3)cc1` the growth was 40.9% (inactive). For `OCCCCc1nccc2c1[nH]c1ccccc12`, the growth was 92.9% (inactive). For `O=C1/C(=C/c2ccccc2Br)COc2ccc(O)c(O)c21`, the growth was 19.2% (inactive). `O=P(O)(O)OC1C(OP(=O)(O)O)C(OP(=O)(O)O)C(OP(=O)(O)O)C(OP(=O)(O)O)C1OP(=O)(O)O.[Cu+2]` (stereo not given) was tested, and the growth was 85.8% (inactive). In the case of `CC1SC(c2ccccc2O)N(NC(=O)CCC(=O)c2nc3ncccc3[nH]2)C1=O` (stereo not given), the growth was 88.1% (inactive). `C#CCN(C)CCCOc1ccc(NCc2ccc(C(=O)NO)cc2)cc1Cl` was tested, and the growth was -5.18% (active). In the case of `O=C(CSc1nnc(-c2ccc(Cl)cc2)o1)c1ccccc1`, the growth was 97.1% (inactive). In the case of `CC(=O)Nc1ccc(C(=O)/C=C/c2ccccc2)cc1`, the growth was 90.8% (inactive). With `N=C1C=C(N)C(=O)c2ccccc21` the growth was -85.6% (active). For `Cn1ncc2cc3c(Nc4ccc(Cl)cc4)cccc3nc21`, the growth was 79% (inactive). With `COc1cc2oc(-c3cccc(NC(=O)c4ccccc4)c3)cc(=O)c2c(OC)c1OC` the growth was 84.2% (inactive). With `Cc1ccccc1NC(=O)Cn1cc(CN2CCN(c3ccnc4cc(Cl)ccc34)CC2)nn1` the growth was 93% (inactive). With `CCCCCCCCC1OC1CCCCCCCC(=O)O` (stereo not given) the growth was 89.9% (inactive).
